Active and inactive are the calls of the source.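 The calls were made as follows: active = normalized viability below 100% at a tested concentration; inactive = the rest.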
Assay: drug combination growth inhibition, ovarian cancer – cell-based, oncology-focused library, rucaparib conditional, profiling panel (AID 1508598)
Conditions: patient-derived ovarian cancer cells, CellTiter-Glo viability, 144 h; at 0.00122 µM; OCI-P5x cells; with rucaparib 20 µM; stronger effect = lower value; 100% = cells with rucaparib alone

Which viability does the source give for `O=c1[nH]cc(F)c(=O)[nH]1` here?
Its viability is 115% (inactive).

For `CCCCCCNC(=O)n1cc(F)c(=O)[nH]c1=O`, which viability is on record?
Its viability is 115% (inactive).

With `Cc1ccc(-c2cc(C(F)(F)F)nn2-c2ccc(S(N)(=O)=O)cc2)cc1` as the compound, how does the viability read?
The viability was 91.7% (active).

Which viability does the source give for `CN(CCOc1ccc(CC2SC(=O)NC2=O)cc1)c1ccccn1` (stereo unspecified) here?
The viability was 104% (inactive).

Same assay, conditions: patient-derived ovarian cancer cells, CellTiter-Glo viability, 144 h; at 0.00122 µM; OCI-P5x cells; without rucaparib; stronger effect = lower value

Which viability does the source give for `O=c1[nH]cc(F)c(=O)[nH]1` here?
Its viability is 115% (inactive).

Which viability does the source give for `CCCCCCNC(=O)n1cc(F)c(=O)[nH]c1=O` here?
Its viability is 115% (inactive).

For `Cc1ccc(-c2cc(C(F)(F)F)nn2-c2ccc(S(N)(=O)=O)cc2)cc1`, which viability is on record?
Its viability is 91.9% (active).

With `CN(CCOc1ccc(CC2SC(=O)NC2=O)cc1)c1ccccn1` (stereo unspecified) as the compound, how does the viability read?
Its viability is 108% (inactive).

Same assay, conditions: patient-derived ovarian cancer cells, CellTiter-Glo viability, 144 h; at 0.00488 µM; OCI-C5x cells; with rucaparib 10 µM; stronger effect = lower value; 100% = cells with rucaparib alone

With `O=c1[nH]cc(F)c(=O)[nH]1` as the compound, how does the viability read?
Its viability is 115% (inactive).

Which viability does the source give for `CCCCCCNC(=O)n1cc(F)c(=O)[nH]c1=O` here?
Its viability is 115% (inactive).

For `Cc1ccc(-c2cc(C(F)(F)F)nn2-c2ccc(S(N)(=O)=O)cc2)cc1`, which viability is on record?
The viability was 118% (inactive).

Which viability does the source give for `CN(CCOc1ccc(CC2SC(=O)NC2=O)cc1)c1ccccn1` (stereo unspecified) here?
Its viability is 123% (inactive).

Same assay, conditions: patient-derived ovarian cancer cells, CellTiter-Glo viability, 144 h; at 0.00488 µM; OCI-C5x cells; without rucaparib; stronger effect = lower value

Which viability does the source give for `O=c1[nH]cc(F)c(=O)[nH]1` here?
The viability was 115% (inactive).

For `CCCCCCNC(=O)n1cc(F)c(=O)[nH]c1=O`, which viability is on record?
The viability was 125% (inactive).

With `Cc1ccc(-c2cc(C(F)(F)F)nn2-c2ccc(S(N)(=O)=O)cc2)cc1` as the compound, how does the viability read?
Its viability is 107% (inactive).

Which viability does the source give for `CN(CCOc1ccc(CC2SC(=O)NC2=O)cc1)c1ccccn1` (stereo unspecified) here?
The viability was 129% (inactive).

Same assay, conditions: patient-derived ovarian cancer cells, CellTiter-Glo viability, 144 h; at 0.00488 µM; OCI-P5x cells; with rucaparib 20 µM; stronger effect = lower value; 100% = cells with rucaparib alone

For `O=c1[nH]cc(F)c(=O)[nH]1`, which viability is on record?
The viability was 104% (inactive).

With `CCCCCCNC(=O)n1cc(F)c(=O)[nH]c1=O` as the compound, how does the viability read?
Its viability is 108% (inactive).

Which viability does the source give for `Cc1ccc(-c2cc(C(F)(F)F)nn2-c2ccc(S(N)(=O)=O)cc2)cc1` here?
The viability was 93.8% (active).

With `CN(CCOc1ccc(CC2SC(=O)NC2=O)cc1)c1ccccn1` (stereo unspecified) as the compound, how does the viability read?
The viability was 96.3% (active).

Same assay, conditions: patient-derived ovarian cancer cells, CellTiter-Glo viability, 144 h; at 0.00488 µM; OCI-P5x cells; without rucaparib; stronger effect = lower value

With `O=c1[nH]cc(F)c(=O)[nH]1` as the compound, how does the viability read?
The viability was 98.7% (active).

With `CCCCCCNC(=O)n1cc(F)c(=O)[nH]c1=O` as the compound, how does the viability read?
Its viability is 117% (inactive).

Which viability does the source give for `Cc1ccc(-c2cc(C(F)(F)F)nn2-c2ccc(S(N)(=O)=O)cc2)cc1` here?
Its viability is 94% (active).

For `CN(CCOc1ccc(CC2SC(=O)NC2=O)cc1)c1ccccn1` (stereo unspecified), which viability is on record?
Its viability is 106% (inactive).

Same assay, conditions: patient-derived ovarian cancer cells, CellTiter-Glo viability, 144 h; at 0.0195 µM; OCI-C5x cells; with rucaparib 10 µM; stronger effect = lower value; 100% = cells with rucaparib alone

For `O=c1[nH]cc(F)c(=O)[nH]1`, which viability is on record?
The viability was 129% (inactive).

For `CCCCCCNC(=O)n1cc(F)c(=O)[nH]c1=O`, which viability is on record?
Its viability is 114% (inactive).

Which viability does the source give for `Cc1ccc(-c2cc(C(F)(F)F)nn2-c2ccc(S(N)(=O)=O)cc2)cc1` here?
Its viability is 115% (inactive).

With `CN(CCOc1ccc(CC2SC(=O)NC2=O)cc1)c1ccccn1` (stereo unspecified) as the compound, how does the viability read?
The viability was 114% (inactive).

Same assay, conditions: patient-derived ovarian cancer cells, CellTiter-Glo viability, 144 h; at 0.0195 µM; OCI-C5x cells; without rucaparib; stronger effect = lower value

Which viability does the source give for `O=c1[nH]cc(F)c(=O)[nH]1` here?
Its viability is 101% (inactive).

With `CCCCCCNC(=O)n1cc(F)c(=O)[nH]c1=O` as the compound, how does the viability read?
Its viability is 113% (inactive).

For `Cc1ccc(-c2cc(C(F)(F)F)nn2-c2ccc(S(N)(=O)=O)cc2)cc1`, which viability is on record?
The viability was 120% (inactive).

For `CN(CCOc1ccc(CC2SC(=O)NC2=O)cc1)c1ccccn1` (stereo unspecified), which viability is on record?
The viability was 137% (inactive).

Same assay, conditions: patient-derived ovarian cancer cells, CellTiter-Glo viability, 144 h; at 0.0195 µM; OCI-P5x cells; with rucaparib 20 µM; stronger effect = lower value; 100% = cells with rucaparib alone

For `O=c1[nH]cc(F)c(=O)[nH]1`, which viability is on record?
Its viability is 111% (inactive).

Which viability does the source give for `CCCCCCNC(=O)n1cc(F)c(=O)[nH]c1=O` here?
The viability was 107% (inactive).

Which viability does the source give for `Cc1ccc(-c2cc(C(F)(F)F)nn2-c2ccc(S(N)(=O)=O)cc2)cc1` here?
Its viability is 96.2% (active).

For `CN(CCOc1ccc(CC2SC(=O)NC2=O)cc1)c1ccccn1` (stereo unspecified), which viability is on record?
The viability was 108% (inactive).

Same assay, conditions: patient-derived ovarian cancer cells, CellTiter-Glo viability, 144 h; at 0.0195 µM; OCI-P5x cells; without rucaparib; stronger effect = lower value

For `O=c1[nH]cc(F)c(=O)[nH]1`, which viability is on record?
Its viability is 106% (inactive).

Which viability does the source give for `CCCCCCNC(=O)n1cc(F)c(=O)[nH]c1=O` here?
Its viability is 113% (inactive).

With `Cc1ccc(-c2cc(C(F)(F)F)nn2-c2ccc(S(N)(=O)=O)cc2)cc1` as the compound, how does the viability read?
The viability was 88.2% (active).

For `CN(CCOc1ccc(CC2SC(=O)NC2=O)cc1)c1ccccn1` (stereo unspecified), which viability is on record?
Its viability is 116% (inactive).

Same assay, conditions: patient-derived ovarian cancer cells, CellTiter-Glo viability, 144 h; at 0.0781 µM; OCI-C5x cells; with rucaparib 10 µM; stronger effect = lower value; 100% = cells with rucaparib alone

With `O=c1[nH]cc(F)c(=O)[nH]1` as the compound, how does the viability read?
The viability was 103% (inactive).

Which viability does the source give for `CCCCCCNC(=O)n1cc(F)c(=O)[nH]c1=O` here?
Its viability is 134% (inactive).

Which viability does the source give for `Cc1ccc(-c2cc(C(F)(F)F)nn2-c2ccc(S(N)(=O)=O)cc2)cc1` here?
Its viability is 114% (inactive).

Which viability does the source give for `CN(CCOc1ccc(CC2SC(=O)NC2=O)cc1)c1ccccn1` (stereo unspecified) here?
Its viability is 106% (inactive).

Same assay, conditions: patient-derived ovarian cancer cells, CellTiter-Glo viability, 144 h; at 0.0781 µM; OCI-C5x cells; without rucaparib; stronger effect = lower value

For `O=c1[nH]cc(F)c(=O)[nH]1`, which viability is on record?
The viability was 102% (inactive).

With `CCCCCCNC(=O)n1cc(F)c(=O)[nH]c1=O` as the compound, how does the viability read?
The viability was 117% (inactive).

With `Cc1ccc(-c2cc(C(F)(F)F)nn2-c2ccc(S(N)(=O)=O)cc2)cc1` as the compound, how does the viability read?
The viability was 117% (inactive).

With `CN(CCOc1ccc(CC2SC(=O)NC2=O)cc1)c1ccccn1` (stereo unspecified) as the compound, how does the viability read?
The viability was 128% (inactive).

Same assay, conditions: patient-derived ovarian cancer cells, CellTiter-Glo viability, 144 h; at 0.0781 µM; OCI-P5x cells; with rucaparib 20 µM; stronger effect = lower value; 100% = cells with rucaparib alone

For `O=c1[nH]cc(F)c(=O)[nH]1`, which viability is on record?
The viability was 106% (inactive).

For `CCCCCCNC(=O)n1cc(F)c(=O)[nH]c1=O`, which viability is on record?
Its viability is 103% (inactive).

With `Cc1ccc(-c2cc(C(F)(F)F)nn2-c2ccc(S(N)(=O)=O)cc2)cc1` as the compound, how does the viability read?
The viability was 96.7% (active).

For `CN(CCOc1ccc(CC2SC(=O)NC2=O)cc1)c1ccccn1` (stereo unspecified), which viability is on record?
The viability was 103% (inactive).

Same assay, conditions: patient-derived ovarian cancer cells, CellTiter-Glo viability, 144 h; at 0.0781 µM; OCI-P5x cells; without rucaparib; stronger effect = lower value

With `O=c1[nH]cc(F)c(=O)[nH]1` as the compound, how does the viability read?
Its viability is 102% (inactive).

With `CCCCCCNC(=O)n1cc(F)c(=O)[nH]c1=O` as the compound, how does the viability read?
The viability was 117% (inactive).

With `Cc1ccc(-c2cc(C(F)(F)F)nn2-c2ccc(S(N)(=O)=O)cc2)cc1` as the compound, how does the viability read?
The viability was 94.3% (active).

With `CN(CCOc1ccc(CC2SC(=O)NC2=O)cc1)c1ccccn1` (stereo unspecified) as the compound, how does the viability read?
Its viability is 113% (inactive).

From PubChem BioAssay
